According to publication PMC11006913:
Positions count from the first letter of the chain named.

Legend:
Assay in all cases: PBM; 200 nM protein, PBS
Conditions in all cases: dsDNA, one strand shown
[1] = target: T1, PAX4 (Homo sapiens, UniProt O43316 9-242, R200K)
T1 sequence: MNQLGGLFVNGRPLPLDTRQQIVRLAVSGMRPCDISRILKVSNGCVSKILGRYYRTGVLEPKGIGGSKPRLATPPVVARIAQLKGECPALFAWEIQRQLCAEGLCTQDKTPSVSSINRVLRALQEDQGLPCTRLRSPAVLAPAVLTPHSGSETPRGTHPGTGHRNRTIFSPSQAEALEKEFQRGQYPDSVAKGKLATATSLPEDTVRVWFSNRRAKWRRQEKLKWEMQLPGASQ

[2] = target: T2, PAX4 (Homo sapiens, UniProt O43316 9-242)
T2 sequence: T1 sequence with K192R

[3] = target: T3, PAX4 (Homo sapiens, UniProt O43316 9-242, R200Q)
T3 sequence: T1 sequence with K192Q

[4] = target: T4, PAX4 (Homo sapiens, UniProt O43316 9-242, F177V)
T4 sequence: T1 sequence with F169V, K192R

[5] = target: T5, PAX4 (Homo sapiens, UniProt O43316 9-242, F177Y)
T5 sequence: T1 sequence with F169Y, K192R

[6] = target: T6, PAX4 (Homo sapiens, UniProt O43316 9-242, R227W)
T6 sequence: T1 sequence with K192R, R219W

[7] = target: PROP1 (Homo sapiens, UniProt O75360 56-141)
Sequence of PROP1 (Homo sapiens, UniProt O75360 56-141) (O75360 56-141): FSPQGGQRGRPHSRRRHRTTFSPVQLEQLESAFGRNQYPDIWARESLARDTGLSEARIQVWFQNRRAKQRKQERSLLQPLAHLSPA

[8] = target: PROP1 (Homo sapiens, UniProt O75360 56-141, R99H)
Sequence of PROP1 (Homo sapiens, UniProt O75360 56-141, R99H) (O75360 56-141 R99H): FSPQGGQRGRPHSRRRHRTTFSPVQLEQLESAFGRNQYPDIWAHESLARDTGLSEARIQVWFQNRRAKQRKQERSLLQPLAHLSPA

[9] = target: PROP1 (Homo sapiens, UniProt O75360 56-141, F88S)
Sequence of PROP1 (Homo sapiens, UniProt O75360 56-141, F88S) (O75360 56-141 F88S): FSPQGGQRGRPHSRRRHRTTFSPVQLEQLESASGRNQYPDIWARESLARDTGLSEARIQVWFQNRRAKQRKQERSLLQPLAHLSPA

Sequence	binding signal [1]	binding signal [2]	binding signal [3]	binding signal [4]	binding signal [5]	binding signal [6]	binding signal [7]	binding signal [8]	binding signal [9]
CAGCCGGG	9.16 upbm affinity estimate (log intensity, higher = more binding, comparable within an allelic series)	9.21 upbm affinity estimate (log intensity, higher = more binding, comparable within an allelic series)	9.22 upbm affinity estimate (log intensity, higher = more binding, comparable within an allelic series)	9.02 upbm affinity estimate (log intensity, higher = more binding, comparable within an allelic series)	9.05 upbm affinity estimate (log intensity, higher = more binding, comparable within an allelic series)	9.17 upbm affinity estimate (log intensity, higher = more binding, comparable within an allelic series)			
CCGCGAGC	9.36 upbm affinity estimate (log intensity, higher = more binding, comparable within an allelic series)	9.36 upbm affinity estimate (log intensity, higher = more binding, comparable within an allelic series)	9.27 upbm affinity estimate (log intensity, higher = more binding, comparable within an allelic series)	9.16 upbm affinity estimate (log intensity, higher = more binding, comparable within an allelic series)	9.2 upbm affinity estimate (log intensity, higher = more binding, comparable within an allelic series)	9.31 upbm affinity estimate (log intensity, higher = more binding, comparable within an allelic series)			
CTAATCAG	11.2 upbm affinity estimate (log intensity, higher = more binding, comparable within an allelic series)	11.6 upbm affinity estimate (log intensity, higher = more binding, comparable within an allelic series)	11.3 upbm affinity estimate (log intensity, higher = more binding, comparable within an allelic series)	10.1 upbm affinity estimate (log intensity, higher = more binding, comparable within an allelic series)	10.5 upbm affinity estimate (log intensity, higher = more binding, comparable within an allelic series)	10.3 upbm affinity estimate (log intensity, higher = more binding, comparable within an allelic series)			
AGGTTGCC	9.39 upbm affinity estimate (log intensity, higher = more binding, comparable within an allelic series)	9.33 upbm affinity estimate (log intensity, higher = more binding, comparable within an allelic series)	9.49 upbm affinity estimate (log intensity, higher = more binding, comparable within an allelic series)	9.35 upbm affinity estimate (log intensity, higher = more binding, comparable within an allelic series)	9.33 upbm affinity estimate (log intensity, higher = more binding, comparable within an allelic series)	9.35 upbm affinity estimate (log intensity, higher = more binding, comparable within an allelic series)			
CCTTCCCC	9.18 upbm affinity estimate (log intensity, higher = more binding, comparable within an allelic series)	9.26 upbm affinity estimate (log intensity, higher = more binding, comparable within an allelic series)	9.24 upbm affinity estimate (log intensity, higher = more binding, comparable within an allelic series)	9.11 upbm affinity estimate (log intensity, higher = more binding, comparable within an allelic series)	9.14 upbm affinity estimate (log intensity, higher = more binding, comparable within an allelic series)	9.24 upbm affinity estimate (log intensity, higher = more binding, comparable within an allelic series)			
CGTTGGCC	9.3 upbm affinity estimate (log intensity, higher = more binding, comparable within an allelic series)	9.3 upbm affinity estimate (log intensity, higher = more binding, comparable within an allelic series)	9.53 upbm affinity estimate (log intensity, higher = more binding, comparable within an allelic series)	9.43 upbm affinity estimate (log intensity, higher = more binding, comparable within an allelic series)	9.4 upbm affinity estimate (log intensity, higher = more binding, comparable within an allelic series)	9.45 upbm affinity estimate (log intensity, higher = more binding, comparable within an allelic series)			
ATGTATTA	11.5 upbm affinity estimate (log intensity, higher = more binding, comparable within an allelic series)	11.8 upbm affinity estimate (log intensity, higher = more binding, comparable within an allelic series)	11.4 upbm affinity estimate (log intensity, higher = more binding, comparable within an allelic series)	10.8 upbm affinity estimate (log intensity, higher = more binding, comparable within an allelic series)	11 upbm affinity estimate (log intensity, higher = more binding, comparable within an allelic series)	11 upbm affinity estimate (log intensity, higher = more binding, comparable within an allelic series)			
CCGGGCCC	9.07 upbm affinity estimate (log intensity, higher = more binding, comparable within an allelic series)	9.07 upbm affinity estimate (log intensity, higher = more binding, comparable within an allelic series)	9.07 upbm affinity estimate (log intensity, higher = more binding, comparable within an allelic series)	9.05 upbm affinity estimate (log intensity, higher = more binding, comparable within an allelic series)	9 upbm affinity estimate (log intensity, higher = more binding, comparable within an allelic series)	9.12 upbm affinity estimate (log intensity, higher = more binding, comparable within an allelic series)	6.54 upbm affinity estimate (log intensity, higher = more binding, comparable within an allelic series)	6.73 upbm affinity estimate (log intensity, higher = more binding, comparable within an allelic series)	6.36 upbm affinity estimate (log intensity, higher = more binding, comparable within an allelic series)
CGACCTGC	9.47 upbm affinity estimate (log intensity, higher = more binding, comparable within an allelic series)	9.54 upbm affinity estimate (log intensity, higher = more binding, comparable within an allelic series)	9.42 upbm affinity estimate (log intensity, higher = more binding, comparable within an allelic series)	9.26 upbm affinity estimate (log intensity, higher = more binding, comparable within an allelic series)	9.33 upbm affinity estimate (log intensity, higher = more binding, comparable within an allelic series)	9.35 upbm affinity estimate (log intensity, higher = more binding, comparable within an allelic series)			
GCCGCGCC	9.1 upbm affinity estimate (log intensity, higher = more binding, comparable within an allelic series)	9.1 upbm affinity estimate (log intensity, higher = more binding, comparable within an allelic series)	9.18 upbm affinity estimate (log intensity, higher = more binding, comparable within an allelic series)	9.12 upbm affinity estimate (log intensity, higher = more binding, comparable within an allelic series)	9.11 upbm affinity estimate (log intensity, higher = more binding, comparable within an allelic series)	9.16 upbm affinity estimate (log intensity, higher = more binding, comparable within an allelic series)			
AAATTAGG	11.4 upbm affinity estimate (log intensity, higher = more binding, comparable within an allelic series)	11.9 upbm affinity estimate (log intensity, higher = more binding, comparable within an allelic series)	11.5 upbm affinity estimate (log intensity, higher = more binding, comparable within an allelic series)	10.2 upbm affinity estimate (log intensity, higher = more binding, comparable within an allelic series)	10.5 upbm affinity estimate (log intensity, higher = more binding, comparable within an allelic series)	10.6 upbm affinity estimate (log intensity, higher = more binding, comparable within an allelic series)			
